From the supplement of paper PMC6555819

What follows are sequences tested on LXRb:RXRa (NR concentration 270 nM, RXRa partner concentration 90 nM) (assay: PBM binding z-score (relative to random genomic background probes); higher = stronger binding; sequences stand for … in GC…GCGATTGACAGCGTAGAATGAAGG).
Experimental: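 Protein-binding microarray (Agilent 4x180K custom design, double-stranded 60-nt probes: 5' GC cap, 34-nt variable region, 24-nt constant primer region; full probe sequence given). Purified or IVT nuclear receptor:RXRα heterodimers (3:1 NR:RXRα, mostly 270:90 nM) or homodimers were incubated for 1 h in PBS with 2% milk and no ligand, then detected with Alexa488 antibodies. Fluorescence from o1-orientation probes (~5 replicates averaged) was converted to z-scores against 500 random hg19 background probes. Variable regions are seed direct-repeat (DR0–DR5) sites, all their single-nucleotide variants and half-site ablations.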
In the case of CGTCCAAGGACAATGCTAGGTCAGTGAAAGCATT, the PBM binding z-score is reported as -0.0607. Work on ACTTACGGGTCTACGAGGTTATAGCACGCGTATA yielded a PBM binding z-score of 0.819. Work on TAGCCTAGGTCATGCGGGACAGTATAGTGTCGGC yielded a PBM binding z-score of 1.88. CGTCAAAGTCCAAGGTAACGTAACAGAAAGCAGC was tested, and the PBM binding z-score was -0.011. In the case of TAGCCGAGGTCATTCAGGGGCCAGTATAGAAAGC, the PBM binding z-score is reported as 5.52. For CGTCCAAGGTCACGGTCAGTGAAAGAGACTCGAA, the PBM binding z-score was 4.76. CGTCCAAGGTCATATGAGGTCAGTGAAGACAGAT was tested, and the PBM binding z-score was 6.58. GCATATAGGTAATACAAGGTCAAAGTCCGATTGT gave a PBM binding z-score of 5.63. Work on CGTCAAACTTCAACTAAGGTAACGTAAAGCACGC yielded a PBM binding z-score of 0.543. CGAACAAGGTCACCAGGACAGTGAAGAGGTTGGA gave a PBM binding z-score of 4.28. With CCTTACGGGTCACTGACAGGTTATAGCGTTTGGA the PBM binding z-score was 3.4. CGTCCGAGGTCAAGGTCAGTGAAAGAGACTCGAA gave a PBM binding z-score of 5.26. Sequence ATATGTAGGTTAAGCGTCATTCAGGTTGGTTCGC has a PBM binding z-score of 0.883. CCTAGTGGGCCAAGGTCATTGATCAGTCAAAGCA was tested, and the PBM binding z-score was 2.79. With GATACAGGGTCAAGGTCAGAGTACGCGTATTGAT the PBM binding z-score was 4.85. AGAATGAGGTTACTAAAGATCAGGGAAACGCTTG was tested, and the PBM binding z-score was 5.45. TCTAGTTGGTCACGGAGGTCACAAACGACGGGTA showed a PBM binding z-score of 3.15. CGAACTAGGTCAAGGCCAGTGAATCTCCGCACGC gave a PBM binding z-score of 1.44. CCGAGTTGGTCAAGGTCACACACGCTATAGGTAC showed a PBM binding z-score of 3.66. For CGTCCAAGGTCAAGGTCAATGAAAGAGACTCGAA, the PBM binding z-score was 4.94. CCTACTGGGCCACTAAAGGTCATTGATTCAGTGA showed a PBM binding z-score of 5.49. In the case of TATAAAGGGTCAAAGGCCAGAGTACGAATGTCGA, the PBM binding z-score is reported as 5.24. CCTACTGGGCCGTTCAGAGGTCATTGATCATATG was tested, and the PBM binding z-score was 3.55. ATATGTAGGTTATCGGGTCATACAGTTTGCGCAT gave a PBM binding z-score of 3. CGAACTAGGTCGTCCAGGACAGTGAATACATTGA was tested, and the PBM binding z-score was 0.123. ATCGAAAGGTCGAAGGTGCGTATACCCACCCGAA was tested, and the PBM binding z-score was 2.33. CAAACTAGGTCACAGTGGTCAAAGTCCGTGCGTA showed a PBM binding z-score of 2.4. For CCTCGGAGGACAACAGGAGGTCATAGCTGCCAGA, the PBM binding z-score was 3.15. In the case of CCTACTGGGCCAAAGGTGATTGATTCCAATGCTC, the PBM binding z-score is reported as 0.206. Sequence AGTCAAAGTTGAGGACGAGGTAACGTAAAGCACG has a PBM binding z-score of -0.0986. GTTACAGGGTCAAGGCCAGAGTACGCGTATTGAT was tested, and the PBM binding z-score was 3.64. TAGCCTAGTTCATTCAGGGGCCAGTATAGAAAGC showed a PBM binding z-score of 0.643. CGAACGAGGTCATTGACAGGACAGTGAATAGTAA was tested, and the PBM binding z-score was 5.01. CCTTACGGGTCCCTCCAGGTTATAGCATCGGAGT was tested, and the PBM binding z-score was -0.459. CGTTCAAGGTCAAAGGTCAGTGAAGAGATGACGG was tested, and the PBM binding z-score was 6.76. In the case of CTATGTAGGTTAAGGGAGTCATTCAGTTTGAAAG, the PBM binding z-score is reported as 0.642. AGTCAAACTTCAGGACGAGGTAACGTAAAGCACG was tested, and the PBM binding z-score was -0.266. In the case of CCTCGGAGGACAGAAGGTCAAAGCTGTCCGCTTT, the PBM binding z-score is reported as 3.1. In the case of CGAACTAGGTCAAGGGACAGTGAAAGGCGACGTA, the PBM binding z-score is reported as 1.33. CGAACTAGGTCAAGGACAGTAAATCTCCGCACGC showed a PBM binding z-score of 1.45.
